Compounds without any hit were thinned out: in the full panel of roughly 83,000, 20% have a hit.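 The test compound was applied at a single concentration to cells in 96-well plates for 48 hours, and percent growth was recorded.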 Active and inactive are the calls of the source. The calls were made as follows: active = growth percent below 10; inactive = the rest.
What follows are molecules tested on COLO 205 colon (assay: NCI-60 one-dose screen, 48 h (100 = growth as untreated, 0 = no growth, -100 = all killed)). Conditions: 10 µM unless noted.
With `COC(=O)C1(CC(C)=O)NC(=S)NC(=O)C1C#N` (stereo unspecified) the growth was 117% (inactive).
With `O=Cc1ccc(Cl)c(Cl)c1` the growth was 104% (inactive).
With `CC(=O)c1cc(O)ccc1O` the growth was 123% (inactive).
In the case of `Nc1c(Br)cc(O)c2c1C(=O)c1ccccc1C2=O`, the growth is reported as 135% (inactive).
`O=C1CSc2ccccc2N1` was tested, and the growth was 108% (inactive).
In the case of `NC(=S)N/N=C/c1ccc(OC(=O)COc2ccccc2)cn1`, the growth is reported as 85.9% (inactive).
For `CCOc1ccc2c(c1)c(C)cc(C)[n+]2CC`, the growth was 65.5% (inactive).
In the case of `CC1=CC(=Nc2ccc(N(C)C)cc2)C=C(C)C1=O`, the growth is reported as -14.5% (active).
For `COc1cc(CC#N)c([N+](=O)[O-])cc1OC`, the growth was 110% (inactive).
`CCC12OC(COc3ccccc3)CN1CCN2c1ccccc1` (stereo unspecified) was tested, and the growth was 118% [100 µM] (inactive).
With `C=CCOc1ccc(Cl)cc1Cl` the growth was 109% (inactive).
In the case of `CCc1ccccc1C(=O)N(CC)CC`, the growth is reported as 111% (inactive).
`Cc1ccc(S(=O)(=O)Oc2ccc3sc4c(CO)ccc(NCCN(C)C)c4c(=O)c3c2)cc1` was tested, and the growth was -87.6% [100 µM] (active).
In the case of `CCOC(=O)c1cc(C)[nH]c(=O)c1C#N`, the growth is reported as 114% (inactive).
For `CCN(CC)CCOC(=O)Nc1c(C(C)C)cccc1C(C)C`, the growth was 117% (inactive).
For `N#CCCN1C(=O)CCC1C(=O)O` (stereo unspecified), the growth was 115% (inactive).
`NNc1ncccn1` was tested, and the growth was 117% (inactive).
For `Cc1cc(=O)n(Nc2ccccc2)c(O)c1C#N`, the growth was 104% (inactive).
For `CC(=O)N(C)N=Nc1ccc(C)cc1`, the growth was 115% (inactive).
`OCC1OC(n2ccc3c2ncn2ncnc32)C(O)C1O` (stereo unspecified) was tested, and the growth was 35% (inactive).
With `CC(C)(C)[Si](C)(C)OCC1OC(n2cnc3c(N)ncnc32)CC1OS(C)(=O)=O` (stereo unspecified) the growth was 110% (inactive).

Source: PubChem BioAssay (NCI)
